Laboratory results as given in PubChem BioAssay (NCI).
The panel holds about 79,000 compounds, 15% with a hit somewhere; the sample as a whole holds those more often. Values without a mark were called inactive. Activity calls are given as the source filed them. Rule as the data show it: active = growth inhibition above about 70%; inactive = the rest.

Assays:
[1] = NCI Yeast Anticancer Drug Screen. Data for the rad50 strain (AID 155);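 also: 0% = growth of vehicle-only cultures of the same strain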; conditions: S. cerevisiae rad50 strain growth inhibition; at 50.0 µM; stronger effect = higher value
Outline: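 DNA repair mutant yeast, compound exposure, growth read-out; inhibition is taken relative to vehicle.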

[2] = NCI Yeast Anticancer Drug Screen. Data for the mec2-1 strain (AID 157); conditions: S. cerevisiae mec2-1 strain, at 50.0 µM, stronger effect = higher value
Outline: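 Readout is yeast growth inhibition, normalised to vehicle-treated controls, in the mec2-1 strain exposed to compound.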

[3] = NCI Yeast Anticancer Drug Screen. Data for the sgs1 mgt1 strain (AID 161);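 also: 0% = growth of cultures given vehicle only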; conditions: S. cerevisiae sgs1 mgt1 strain, at 50.0 µM, stronger effect = higher value
Outline: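 This yeast growth screen uses a strain with defined DNA-repair lesions; compound-treated growth is compared with vehicle-treated growth.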

[4] = NCI Yeast Anticancer Drug Screen. Data for the cln2 rad14 strain (AID 165);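 also: 0% = growth equal to vehicle treated cultures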; conditions: S. cerevisiae cln2 rad14 strain, at 50.0 µM, stronger effect = higher value
Outline: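 Relative to vehicle controls, growth inhibition of compound-treated cln2 rad14 yeast was recorded.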

[5] = NCI Yeast Anticancer Drug Screen. Data for the bub3 strain (AID 167); conditions: S. cerevisiae bub3 mutant strain, at 50.0 µM, stronger effect = higher value
Outline: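 In this screen, a yeast mutant lacking normal mitotic checkpoint function is challenged with compound. Relative growth versus vehicle gives the inhibition value.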

[6] = NCI Yeast Anticancer Drug Screen. Data for the mlh1 rad18 strain (AID 175); conditions: S. cerevisiae mlh1 rad18 strain growth inhibition; at 50.0 µM; stronger effect = higher value
Outline: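 Test agents were incubated with a yeast strain of defined genotype (DNA damage repair defect). Inhibition of growth was derived by comparison with vehicle-exposed cultures.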

SMILES | growth inhibition [1] [%] | growth inhibition [2] [%] | growth inhibition [3] | growth inhibition [4] [%] | growth inhibition [5] [%] | growth inhibition [6]
NC(=S)N/N=c1\cc(C(=O)Nc2ccc([N+](=O)[O-])cc2[N+](=O)[O-])oc2ccccc12 | 19.1 | 26.3 | 16.1% | -6 | 22.9 | 28%
COC(=O)C1OC(O[C@H]2CC[C@]3(C)[C@H]4CC=C5[C@@H]6CC(C)(C)CC[C@]6(C(=O)OC)CC[C@@]5(C)[C@]4(C)CC[C@H]3C2(C)C)C(O)C(O)C1O (stereo not given in full) | 5.45 | -8.4 | 2.05% | 5.85 | 23.6 | 15.1%
Cc1cc(C)c2c(=O)cc(-c3cccc(Cl)c3)[nH]c2n1 | 15.6 | -12.4 | -25% | -23.8 | -50.7 | -65.7%
O=C1CCCC2=C(N1)C(=O)C=CC2=O | -2.55 | 20.9 | 17.1% | 39.5 | -0.2 | -20.9%
CSS(=O)(=O)C(c1ccccc1)c1ccccc1 | -14.6 | 2.55 | -2.1% | -2.45 | 60.2 | -14.8%
C[C@@H]1C(N2CCCC2)=CC(=O)OC1c1ccccc1 (stereo not given in full) | -3.65 | -11.1 | 11.3% | -6.4 | -1.3 | 1.95%
O=Cc1cc(C(=O)c2ccccn2)c2cc(Cl)cc(Cl)c2n1 | 8.05 | 5.9 | 5.8% | -13.8 | -4.3 | 11.6%
COc1ccc2ncc(COC(=O)NC3CCCCC3)c(COC(=O)NC3CCCCC3)c2c1 | 36.9 | -2.1 | 24.4% | -0.6 | -4.25 | 22.5%
C/C(=N/NC(=O)CC#N)c1ccccc1 | 25.2 | -0.5 | 16.7% | -20.6 | 27.7 | 0.4%
CSc1nc(NC2OC(COC(C)=O)C(OC(C)=O)C(OC(C)=O)C2OC(C)=O)c(C(=O)CCl)c(=O)n1C (stereo not given) | 6.8 | 15.9 | 3.15% | 5.8 | 5.1 | 24.5%
CCCCN(CCCC)C(=O)C(=O)C(C)C(=O)CC (stereo not given) | -3.6 | -2.75 | 14.7% | -1.05 | 12.3 | 25.7%
COC(=O)C(CC(=O)[C@H]1CC[C@H]2[C@@H]3CC=C4C[C@@H](OC(C)=O)CC[C@]4(C)[C@H]3CC[C@]12C)OC(C)=O (stereo not given in full) | 18.7 | -6.2 | 26.7% | 28.9 | -1.75 | 8.7%
CC(=O)O[C@H]1CC(C)(C)C(=C=C/C(C)=C/C=C/C=C/C=C(C)/C=C2C=C(/C=C/[C@@]34O[C@]3(C)C[C@@H](O)CC4(C)C)C(=O)O/2)[C@](C)(O)C1 | 9.55 | 32.5 | 0.9% | 6.2 | 3.6 | 3.95%
COC(=O)C1(CC(=O)C2CC2)NC(=S)NC(=O)C1C#N (stereo not given) | 13.2 | -10.2 | -12.3% | -8.6 | -21.4 | 5.2%
COc1ccc2c(Cc3ccccc3O)cncc2c1O | 0.9 | 2.25 | -4.75% | -3.5 | -5.9 | 14.8%
O=C(Nc1cc2[nH]c(=O)c3ccccc3c2cc1[N+](=O)[O-])C(F)(F)F | 40 | -5.85 | 10.8% | 0.9 | -12.4 | 0.25%
O=C(O)C(CS(=O)(=O)O)S(=O)(=O)O (stereo not given) | -10.3 | -18.2 | -1.9% | -7.15 | 3.15 | -10.5%
CC1(C)Nc2cc3c(cc2-n2cccc21)oc1ccccc13 | 17.3 | -3.55 | 39.5% | 45.6 | 30.4 | 27.4%
N#Cc1c(-c2ccc(Cl)cc2)c2c(n(C3OC(CO)C(O)C(O)C3O)c1=S)CCC2 (stereo not given) | 12.5 | 32.1 | 61.3% | 31.9 | 50.4 | 42.4%
N#CC1(NC2CCCCC2)CCN(Cc2ccccc2)CC1 | -5.5 | -11.9 | -6.1% | 4.1 | -7.5 | -1.75%

SMILES | growth inhibition [1] [%] | growth inhibition [2] [%] | growth inhibition [3] | growth inhibition [4] [%] | growth inhibition [5] [%] | growth inhibition [6]
C/C(=N/NS(=O)(=O)c1ccc(C)cc1)C(C)C | 3.05 | 1.75 | 10.8% | -6.85 | 3.4 | 23.8%
CSc1nc(NC2OCC(O)C(O)C2O)c(Br)c(=O)n1C (stereo not given) | 9.05 | 15.8 | -0.75% | 1.95 | 6.3 | 36%
C/C(=N/NS(=O)(=O)c1ccc(N)cc1)c1ccccc1 | 9.9 | -14.8 | 1.45% | 15.6 | -41.4 | -17.8%
Cc1cc2c(=O)cc(-c3ccc(F)cc3)oc2c(C(=O)O)c1C | -19.1 | -1.1 | -5.6% | 17.4 | -4.4 | 33.3%
Cn1cnc2cc(N3CCOCC3)c([N+](=O)[O-])cc2c1=O | 17.4 | 12 | -0.7% | 12.8 | -1.9 | 17.8%
CCOC(=O)C1(C(=O)OCC)CC(CCC#N)(CCC#N)C(=O)C(CCC#N)(CCC#N)C1 | -2.15 | -5.5 | 1.55% | -3.1 | -11.4 | -26.8%
C/C(=N\NC(=O)C1CCCO1)c1cccc2ccccc12 (stereo not given) | 3.1 | 11.5 | 5.55% | 17 | 3.9 | 3.55%
O=c1c2ccccc2on1CN1CCN(Cn2oc3ccccc3c2=O)CC1 | 3.6 | -11.1 | -8% | -12.9 | -12.1 | 5.05%
CNCc1ccccc1 | -1.25 | -2.8 | -21% | -23 | -19.8 | -3.4%
O=C(NC/C=C/Br)Oc1cccc2ccccc12 | -0.05 | 18.6 | 0.9% | 36.8 | 2.85 | 11.3%
CN(C)S(=O)(=O)c1ccc(NC(=O)OC2CCCC2)cc1 | 12.9 | 3.7 | 6.8% | 33.2 | 24.6 | 0.35%
Cc1ccc(S(=O)(=O)C(Cl)(SCl)Sc2ccccc2)cc1 (stereo not given) | 64 | 41.2 | 74.9% (active) | 47.3 | 46.4 | 77.9% (active)
O=C(O)C1c2ccccc2-c2ccccc21 | 52.4 | 31.6 | 41.5% | -37.7 | 37.6 | 39%
CCCCCCCCCCCCCCCCCCCCC1CC(=O)OC1=O (stereo not given) | 41.6 | 11.8 | 36.4% | 9.45 | 2.7 | 29.2%
O=C(O)CCC(=O)C(Cc1ccccc1)NC(=O)c1ccccc1 (stereo not given) | -14.4 | -16.6 | -10.1% | -4.05 | 6.1 | -10.4%
CC(=O)[O-].O=S(=O)(Nc1ncccn1)c1ccc(N=Cc2ccccc2O)cc1.O=S(=O)(Nc1ncccn1)c1ccc(N=Cc2ccccc2O)cc1.[Co+2] | 25.4 | 23.2 | 26.6% | 27.7 | 32.2 | 25.1%
CN(C)CCN(C)C(=N)N | -10.3 | -4.25 | -6.45% | -7.5 | -6.55 | -10.9%
CCCCC(/C=C(/C)C(=O)O)CC (stereo not given) | 6.9 | 1.6 | 3.9% | -1.8 | 3.3 | 0.9%
S=C1Nc2ccccc2C2CC=NN12 (stereo not given) | -1.75 | -4.15 | 10.6% | -30 | -44.6 | 29.4%
Cn1cccc1/C=N/N=C(/N)NO | 22.9 | -9.85 | -13.7% | -4.5 | -18.5 | -0.4%
